Source: PubChem
Sampled rows, rich in hits. Any-hit rate of the full collection: about 7.4%.
FLuc modulator: counter-screen for miR-21 project: firefly luciferase inhibitors or activators | purified FLuc, Km substrates, luminescence inhibition | 360,000 compounds, 6.9% hits | P08659 | Potency, µM (series often up to 57.5 µM), for inactives: at the top dose activity change, negative = inhibition, usual class: inhibitors;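 note: plate controls were vehicle for no effect and reference inhibitor for full effect; nearly all actives have a fitted effect of over 55% in size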
Target sequence (P08659 whole entry, looked up): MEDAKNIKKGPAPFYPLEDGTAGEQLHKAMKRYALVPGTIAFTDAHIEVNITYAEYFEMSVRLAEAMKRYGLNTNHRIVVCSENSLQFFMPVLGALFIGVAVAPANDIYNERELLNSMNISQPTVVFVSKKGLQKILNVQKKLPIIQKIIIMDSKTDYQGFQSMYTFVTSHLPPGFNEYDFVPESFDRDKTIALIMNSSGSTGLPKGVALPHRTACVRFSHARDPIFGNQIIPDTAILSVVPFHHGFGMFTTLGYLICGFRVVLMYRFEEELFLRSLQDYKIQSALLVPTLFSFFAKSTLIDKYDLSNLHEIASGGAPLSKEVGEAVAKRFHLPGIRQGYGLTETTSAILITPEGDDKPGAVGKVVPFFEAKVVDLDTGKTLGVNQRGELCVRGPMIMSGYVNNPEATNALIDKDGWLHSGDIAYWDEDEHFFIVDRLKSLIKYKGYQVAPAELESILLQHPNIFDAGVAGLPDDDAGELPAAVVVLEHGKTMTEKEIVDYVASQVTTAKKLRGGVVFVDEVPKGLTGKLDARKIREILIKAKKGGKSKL
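Biochemical qHTS of compounds, final roughly 60 µM downward over six points, against 10 nM purified firefly luciferase using Km concentrations of substrates (10 uM D-luciferin, 10 uM ATP) in Tris acetate pH 7.5 buffer; luminescence output.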
Rab9 prom act: activators of Rab9 promoter; Huh7 Rab9 promoter-luciferase reporter, luminescence, 24 h; Potency, µM (highest dose often 9.22 µM), for the others: at the top dose activation, negative = inhibition, hits mostly activators; 320,000 compounds, 2.8% hits; note: % of control where 0% means no effect; nearly all actives have a fitted effect of over 60% in size
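Measured in stably transfected Huh7 cells bearing a Rab9 promoter–luciferase construct: 24 h compound treatment at 37 °C, followed by luminescence detection.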
ELG1 genotoxic: inducers of genotoxicity in HEK293T ELG1-luciferase cells. HEK293T ELG1-luciferase reporter, luminescence, 16 h. Potency, µM (series often up to 46 µM), for inactives: at the top dose activity change, positive = activation, actives largely listed as activators. 330,000 compounds, 1.3% hits; note: % of control where 0% means no effect; nearly all actives have a fitted effect of over 60% in size
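HEK293T cells expressing luciferase-tagged ELG1 were exposed to compound or DMSO vehicle for 16 hr at 37 °C and 5% CO2. Luciferase activity was then measured with ONE-Glo after 30 min at room temperature.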
NPC1 promoter act: activators of NPC1 promoter. Huh7 NPC1 promoter luciferase reporter, 24 h. Potency, µM (titrated, usually from 9.22 µM), without a hit: at the highest dose activation, actives largely listed as activators. 320,000 compounds, 2.4% hits. AID 485313; note: % of control where 0% means no effect; nearly all actives have a fitted effect of over 60% in size
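Stably transfected Huh7 (NPC1 promoter→luciferase), 1500 cells/well in Opti-MEM + 10% FBS, 2 h settle, then compound 24 h at 37 °C. Luminescence after 10 min with Amplite reagent.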
KinaseGlo FLuc: blocks Kinase-Glo luciferase, a counter-screen artifact. Q27757. Kinase-Glo luciferase, ATP luminescence, 8 min. Potency, µM (titrated, usually from 38.3 µM), for inactives: at the highest dose activity change, negative = inhibition, usual class: inhibitors. 200,000 compounds, 0.28% hits. AID 1379; note: % is set by controls: 0 for no effect and ±100 for the full control effect; nearly all actives have a fitted effect of over 60% in size
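Substrate mix (final 50 mM imidazole pH 7.2, 50 mM KCl, 7 mM MgCl2, 10 uM ATP, 0.01% Tween 20, 0.05% BSA) plus pin-tool compound, then Kinase-Glo detection mix; 8 min ambient, luminescence read.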
SMN2 splice up: enhancers of SMN2 splice variant expression; HEK293 SMN2-luciferase splicing reporter, luminescence, 30-36 h; Potency, µM (top dose mostly 46.1 µM), for inactives: at the top dose activity change, positive = activation, most hits filed as activators; 210,000 compounds, 2.8% hits; AID 1458; note: % of control where 0% means no effect; nearly all actives have a fitted effect of over 55% in size
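HEK293 cells carry an SMN2 […]–luciferase reporter in which exon 7 inclusion puts luciferase in frame. Cells were plated 10-12 h before compound addition, then incubated 30-36 h at 37C. ONE-Glo luminescence was read; sodium butyrate at 4.5 mM final served as control.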
Numbers without * were called inactive; ? = inconclusive; . = no result shown; [ ] = dose if it differs, or a comment. Calls come from the whole dose curve; as a rule, active = well fitted curve in the direction sought with a large enough effect; inconclusive = small, poorly fitted or top-dose-only effect, or another doubt; inactive = no such curve, though single readings can be large; an effect the other way counts as inactive or inconclusive. Potency is the fitted concentration of half-maximal effect.

SMILES	FLuc modulator	Rab9 prom act	ELG1 genotoxic	NPC1 promoter act	KinaseGlo FLuc	SMN2 splice up
Cc1cccc(OCCCn2c(=O)oc3ccccc32)c1	?	18%	?	-2%	-2%	19%
Cc1ccc(-c2cc(NC(=O)c3ccccc3)on2)cc1	2.4µM*	2.2µM*	?	?	.	.
CCCCCCCC(=O)Cl	.	.	.	.	.	-3%
CCC(=Nc1cc(OC)ccc1OC)c1c(O)[nH]c(=O)[nH]c1=O	3%	-3%	6%	-3%	-4%	-9%
Cc1cc(/C=C2\C(=O)NC(=O)N(c3ccccc3)C2=O)c(C)n1-c1ccc(C(=O)O)c(Cl)c1	-16%	0%	-1%	-1%	.	.
O=C(c1cc(-c2ccccc2)nc2ccccc12)N1CCC2(CC1)OCCO2	?	2%	0%	-2%	0%	0%
COc1cccc(N=Nc2c(O)[nH]c(=S)[nH]c2=O)c1	13µM*	?	?	21%	.	.
Cc1ncc([N+](=O)[O-])n1CCN=[N+]=[N-]	.	.	.	.	-6%[7.66 µM]	-11%[9.22 µM]
CN(C(=O)Oc1ccc(C(C)(C)C)cc1)c1ccccc1	24µM*	?	?	20%	5%	12%
C/C(=N\NC(=S)Nc1ccccc1)c1c(O)n(C)c(=O)n(C)c1=O	12µM*	-2%	7%	6%	0%	28%
O=C(C1CCN(c2nc3ccc(Br)cc3s2)CC1)N1CCC2(CC1)OCCO2	13µM*	-12%	?	-2%	-3%	-77%
O=C(O)CCn1cc(C=C2C(=O)NC(=S)NC2=O)c(-c2cccc(Cl)c2)n1	21µM*	2%	3%	-4%	-7%	.
O=c1[nH]c(=O)n(-c2ccccc2F)c(O)c1/C=C1\C=Nc2ccccc21	17µM*	-9%	14%	-1%	.	.
CN(C)C1C(=O)C(C(N)=O)C(=O)C2(O)C(=O)C3C(=O)c4c(O)cccc4C(C)(O)C3C(O)C12 (stereo not drawn)	.	.	.	.	-5%[39.9 µM]	.
Cc1cc(/C=C2\C(=O)NC(=O)N(c3ccc(F)cc3)C2=O)c(C)n1-c1cccc(C(=O)O)c1	?	-6%	2%	0%	-8%	.
C=CCCC#N	.	.	.	.	.	1%
CN1C(=O)C(=Cc2c(OCc3cnc(Cl)s3)ccc3ccccc23)C(=O)N(C)C1=O	19µM*	?	?	22%	1%	3%
Cc1ccccc1N1C(=O)/C(=C/c2ccco2)C(=O)NC1=S	24µM*	1%	-6%	-2%	.	.
O=C(C1CCCN(c2nnc(-n3cccc3)s2)C1)N1CCC2(CC1)OCCO2 (stereo not drawn)	-8%	-1%	1%	-1%	2%	18%
O=C(OCc1ccc(Cl)c(Cl)c1)c1ccccn1	15µM*	-2%	1%	-2%	-10%	-6%
O=c1[nH]c(=S)[nH]c(O)c1N=Nc1ccc(OC(F)F)cc1	5.4µM*	2µM*	?	?	-17%	13µM*
c1ccoc1	.	.	.	.	.	14%
CCC12CCN(CCc3ccc([N+](=O)[O-])cc3)CC1Oc1c(O)cccc12 (stereo not drawn)	2%	.	.	.	.	.
Cc1ccc2nc(N3CCC(C(=O)N4CCC5(CC4)OCCO5)CC3)sc2c1	12µM*	?	0%	?	-2%	.
O=C1NC(=O)N(c2ccccc2F)C(=O)/C1=C/c1ccc(Sc2nc3ccccc3[nH]2)o1	?	-5%	1%	1%	-28%	3%[1.84 µM]
SMILES	FLuc modulator	Rab9 prom act	ELG1 genotoxic	NPC1 promoter act	KinaseGlo FLuc	SMN2 splice up
C[C@]1(O)CC[C@H]2[C@@H]3[C@@H](O)CC4=CC(=O)CC[C@@]4(C)[C@H]3CC[C@]21C	.	.	.	.	-1%[7.66 µM]	-12%[9.22 µM]
CN(CC(=O)N1CCc2ccccc21)S(=O)(=O)c1cccs1	12µM*	3.5µM*	10µM*	2.8µM*	-4%	11µM*
Nc1ccccc1O.O.O=C(O)[C@H]1[O][Sb][O][C@H]1C(=O)O	.	.	.	.	-4%[7.66 µM]	-26%[9.22 µM]
CCN1CCN(Cc2ccc(OC(F)(F)F)cc2)CC1	7%	-7%	4%	-1%	-1%	-8%
Cc1cccc(N=Cc2c(O)n(C)c(=O)n(C)c2=O)c1	-14%	-3%	-8%	-4%	.	.
C=CCOCC1CO1 (stereo not drawn)	.	.	.	.	.	1%
COC(=O)N(C)c1ccc(C(O)(C(=O)OC)C(F)(F)F)cc1 (stereo not drawn)	1%	-1%	-3%	-2%	-4%	2%
CCOc1ccc(N2C(=O)/C(=C/c3ccco3)C(=O)NC2=S)cc1	?	-2%	-2%	-2%	.	.
Nc1ncnc2c1ncn2[C@@H]1O[C@H](COP(=O)(O)OP(=O)(O)OP(=O)(O)O)[C@H]2OC3(O[C@H]21)C([N+](=O)[O-])=CC(=[N+]([O-])[O-])C=C3[N+](=O)[O-] (stereo partly drawn)	.	.	.	.	2.8µM*	.
Cc1ccc(C(=O)Nc2nc3ccccc3[nH]2)cc1	0.095µM*	0.63µM*	?	0.56µM*	.	.
O=[As](O)(O)c1ccc(N=Nc2ccc([As](=O)(O)O)cc2)cc1	.	.	.	.	-2%[7.66 µM]	-8%[9.22 µM]
O=Cc1ccc(Cl)cc1Cl	.	.	.	.	.	-5%
Cc1cc(/C=C2\C(=O)NC(=O)N(C)C2=O)c(C)n1-c1ccc2c(c1)OCO2	1.3µM*	-4%	-5%	-4%	-18%	-15%
Cc1cc(NC(=O)c2noc3c2CCCCC3)no1	15µM*	?	?	?	1%	?
CC(C)(C)n1cc(C(=O)c2ccccc2OCCCF)cn1	-1%	0%[1.84 µM]	1%	2%	.	.
COC(=O)C(O)(c1ccc(NC(=O)c2ccccc2)cc1)C(F)(F)F (stereo not drawn)	19µM*	?	9%	?	.	.
CCCCC/C=C\C/C=C\C/C=C\CCCCC(=O)NCCO	.	.	.	.	2%	-6%
Cc1cccc(N2CCc3c2nc2ccccc2c3N)c1	21µM*	7%	-18%	24%	0%	-5%
CCOc1ccc2nc(NC(=O)c3cccn(Cc4ccccc4C)c3=O)sc2c1	15µM*	.	.	.	.	.
Cc1ccc(C(=O)Nc2nc3ccccc3n2CCN2CCCC2)cc1	11µM*	?	4.6µM*	15%	.	.
COc1ccccc1NC(=O)c1oc2ccccc2c1NC(=O)c1ccccc1C(F)(F)F	11µM*	.	.	.	.	-6%
CN(C)c1ccc(N(C)C)cc1	.	.	.	.	.	-9%
O=C(CN1C(=O)S/C(=C\C=C\c2ccccc2)C1=O)Nc1ccccc1C(=O)O	27µM*	10%	3%	1%	.	.
O=C1NC(=O)N(CCc2ccc(F)cc2)C(=O)/C1=C/c1ccco1	?	-1%	11%	0%	-5%	-15%
Cn1nc(OC(=O)Nc2ccccc2)cc1C(F)(F)F	17µM*	29%	13%	?	-9%	17%
NC(Cc1nc2ccccc2[nH]1)c1ccc(Cl)cc1 (stereo not drawn)	11µM*	?	13µM*	14%	.	.
CC[C@]1(O)CC(O[C@@H]2CC(N(C)C)C(O)C(C)O2)c2c(cc3c(c2O)C(=O)c2c(O)cccc2C3=O)C1C(=O)OC (stereo partly drawn)	.	.	.	.	-10%	0.79µM*
C=C(Cl)Cl	.	.	.	.	.	-4%
CCCOC1CCCN(C(=O)CCc2nnc(Cc3cccc(C)c3)o2)C1 (stereo not drawn)	21µM*	2.8µM*	?	?	-3%	.
